Results: PubChem BioAssay (NCATS)
Results filed as inconclusive are left out. The source made the active and inactive calls. Calls follow the shape of the dose curve; as a rule, active = well fitted curve in the direction sought with a large enough effect; inconclusive = small, poorly fitted or top-dose-only effect, or another doubt; inactive = no such curve, though single readings can be large; an effect the other way counts as inactive or inconclusive.

Tests used:
MCC-13 = experiment: qHTS assay to identify novel small-molecules to repurpose for Merkel cell carcinoma treatment (AID 1296009); conditions: MCC and control cell lines, CellTiter-Glo viability, 72 h; series mostly up to 46 µM; also: nearly all actives have a fitted effect of over 60% in size
Outline: (§1)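 Dose-response viability screen; 72 hr exposure at 37 degree celsius; CellTiter-Glo added, 10 min room temperature, luminescence read; RLUs scaled between no-cell and DMSO wells.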

MCC-26 = experiment: as above; conditions: MCC and control cell lines, CellTiter-Glo viability, 72 h; series mostly up to 46 µM
Outline: as §1

MKL-1 = experiment: as above; conditions: MCC and control cell lines, CellTiter-Glo viability, 72 h; series mostly up to 46 µM
Outline: as §1

MKL-2 = experiment: as above; conditions: MCC and control cell lines, CellTiter-Glo viability, 72 h; series mostly up to 46 µM
Outline: as §1

NIH3T3 = experiment: as above; conditions: MCC and control cell lines, CellTiter-Glo viability, 72 h; at 44.8 µM (top of the series) unless noted
Outline: as §1

UISO = experiment: as above; conditions: MCC and control cell lines, CellTiter-Glo viability, 72 h; series mostly up to 46 µM
Outline: as §1

WaGa = experiment: as above; conditions: MCC and control cell lines, CellTiter-Glo viability, 72 h; series mostly up to 46 µM
Outline: as §1

C33A = experiment: Primary qHTS to identify gynecologic anti-cancer compounds using libraries of approved drugs and bioactive compounds (AID 1345084); conditions: Gynecologic cancer cell panel viability, ATPlite luminescence, 48 h; series mostly up to 57.5 µM; also: nearly all actives have a fitted effect of over 55% in size
Outline: (§2)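 Cell viability after 48 h drug treatment, ATPlite luminescence readout; five doses.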

CAOV3 = experiment: as above; conditions: Gynecologic cancer cell panel viability, ATPlite luminescence, 48 h; series mostly up to 57.5 µM
Outline: as §2

CASKI = experiment: as above; conditions: Gynecologic cancer cell panel viability, ATPlite luminescence, 48 h; series mostly up to 57.5 µM
Outline: as §2

Es-2 = experiment: as above; conditions: Gynecologic cancer cell panel viability, ATPlite luminescence, 48 h; series mostly up to 57.5 µM
Outline: as §2

HeLa = experiment: as above; conditions: Gynecologic cancer cell panel viability, ATPlite luminescence, 48 h; series mostly up to 57.5 µM
Outline: as §2

Hek293T = experiment: as above; conditions: Gynecologic cancer cell panel viability, ATPlite luminescence, 48 h, control line for the selectivity index; series mostly up to 57.5 µM
Outline: as §2

JEG-3 = experiment: as above; conditions: Gynecologic cancer cell panel viability, ATPlite luminescence, 48 h; series mostly up to 57.5 µM
Outline: as §2

OV90 = experiment: as above; conditions: Gynecologic cancer cell panel viability, ATPlite luminescence, 48 h; series mostly up to 57.5 µM
Outline: as §2

PA-1 = experiment: as above; conditions: Gynecologic cancer cell panel viability, ATPlite luminescence, 48 h; series mostly up to 57.5 µM
Outline: as §2

SKOV3 = experiment: as above; conditions: Gynecologic cancer cell panel viability, ATPlite luminescence, 48 h; series mostly up to 57.5 µM
Outline: as §2

Tov-21-G = experiment: as above; conditions: Gynecologic cancer cell panel viability, ATPlite luminescence, 48 h; series mostly up to 57.5 µM
Outline: as §2

Tov112D = experiment: as above; conditions: Gynecologic cancer cell panel viability, ATPlite luminescence, 48 h; series mostly up to 57.5 µM
Outline: as §2

Measured: Potency

COc1nccnc1NS(=O)(=O)c1ccc(N)cc1
inactive: all assays above

CC(=O)OCC(COC(C)=O)OC(C)=O
inactive: all assays above

Nc1ncnc(Nc2ccccc2)n1
not listed: OV90
inactive: all other assays above

NNc1nnc(NN)c2ccccc12
inactive: all assays above

CN1CCCN=C1COC(=O)C(O)(c1ccccc1)C1CCCCC1 (configuration not stated)
inactive: all assays above

Cc1c(C)c2c(c(C)c1OC(=O)c1cccnc1)CC[C@@](C)(CCC[C@H](C)CCC[C@H](C)CCCC(C)C)O2
inactive: all assays above

O=C(O)/C=C/c1ccc(Cn2ccnc2)cc1
not listed: OV90
inactive: all other assays above

CC(=O)Oc1cccc(O)c1
not listed: OV90
inactive: all other assays above

c1ccc2[nH]ccc2c1
inactive: all assays above

Cc1cccc(C(=O)O)c1O
not listed: Es-2 | HeLa | Hek293T | Tov-21-G
inactive: all other assays above

C[n+]1ccccc1/C=N/O
not listed: PA-1
inactive: all other assays above

NS(=O)(=O)c1cc(C2(O)NC(=O)c3ccccc32)ccc1Cl (configuration not stated)
inactive: all assays above

COC(=O)c1ccc(O)cc1
inactive: all assays above

CCCC(O)C(CC)CO (configuration not stated)
not listed: PA-1
inactive: all other assays above

Nc1ccc(C(=O)Oc2ccccc2)c(O)c1
inactive: all assays above

CCOC(=O)OC(C)OC(=O)[C@@H]1N2C(=O)[C@@H](NC(=O)[C@H](N)c3ccccc3)[C@H]2SC1(C)C (some centres not stated)
not listed: CAOV3
inactive: all other assays above

CC(=O)N(CC(O)CO)c1c(I)c(C(=O)NCC(O)CO)c(I)c(C(=O)NCC(O)CO)c1I (configuration not stated)
inactive: all assays above

NC(=O)c1ccc([N+](=O)[O-])cc1Cl
inactive: all assays above

Cc1c(NC(=O)c2cccnc2)c(=O)n(-c2ccccc2)n1C
not listed: CAOV3 | SKOV3
inactive: all other assays above

O=S1(=O)OC(c2ccc(O)cc2)(c2ccc(O)cc2)c2ccccc21
inactive: all assays above

Cc1c(I)c(=O)n(-c2ccccc2)n1C
inactive: all assays above

Cc1ccsc1/C=C/C1=NCCCN1C
not listed: CAOV3 | SKOV3
inactive: all other assays above

CC[C@]12CCCN3CCc4c(n(c5ccccc45)[C@@](O)(C(=O)OC)C1)[C@@H]32
not listed: SKOV3
inactive: all other assays above

CC(=O)N1C[C@H](O)C[C@H]1C(=O)O
not listed: SKOV3
inactive: all other assays above

CCCCCCCCCCCCCCCCCCO
not listed: PA-1
inactive: all other assays above

Cc1cc(C)nc(NS(=O)(=O)c2ccc(N)cc2)n1
inactive: all assays above

O=C(CN1CCNCC1)NC1CCCCC1
inactive: MCC-13 | MCC-26 | MKL-1 | MKL-2 | NIH3T3 inactive; activator | UISO | WaGa | C33A | CAOV3 | CASKI | Es-2 | HeLa | Hek293T | JEG-3 | OV90 | PA-1 | SKOV3 | Tov-21-G | Tov112D

COc1ccc(C(=O)N2CCN(CC(=O)N3CCOCC3)CC2)cc1
inactive: all assays above

CN1C(=O)CC(c2ccccc2)C1=O (configuration not stated)
not listed: CAOV3
inactive: all other assays above

CCCNC(C)C(=O)Nc1c(C)csc1C(=O)OC (configuration not stated)
not listed: CAOV3
inactive: all other assays above

O=C(O)[C@@H]1[C@H]2C[C@H]3c4[nH]c5ccccc5c4CCN3C[C@@H]2CC[C@@H]1O
not listed: OV90
inactive: all other assays above

NS(=O)(=O)c1ccc(C(=O)O)cc1
not listed: NIH3T3
inactive: all other assays above

O=C(O)c1ccccc1OP(=O)(O)O
not listed: NIH3T3
inactive: all other assays above

NCC1CCC(C(=O)Oc2ccc(CCC(=O)O)cc2)CC1 (configuration not stated)
not listed: NIH3T3
inactive: all other assays above

Cn1c([N+](=O)[O-])cnc1COC(N)=O
not listed: NIH3T3
inactive: all other assays above

CC(=O)NCc1c(I)c(NC(C)=O)c(I)c(C(=O)O)c1I
not listed: NIH3T3
inactive: all other assays above

CCCCOC(=O)c1ccc(N)cc1
not listed: NIH3T3
inactive: all other assays above
